Drawing on PubChem BioAssay (NCATS), this text covers Potency for 24 molecules.

A short description of experiment [1]: qHTS of pediatric cancer cell lines to identify multiple opportunities for drug repurposing: Primary screen for SK-N-MC cells (AID 1347093). Also: potency is read from the fitted curve at half-maximal effect. The essentials: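 Metabolically active cells were quantified by ATP-dependent luminescence (CellTiter-Glo, 15 min at room temperature) following 48 h treatment. Cells had been plated at 500-1,000 per well and settled for 5 h beforehand.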

Experiment [2] can be described thus: qHTS of pediatric cancer cell lines to identify multiple opportunities for drug repurposing: Primary screen for BT-37 cells (AID 1347094). Also: series mostly up to about 57 µM. The essentials:
(§1)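 Cells seeded at 500-1,000 cells/well in growth media, rested 5 hours at 37 degrees C, 5% CO2, then dosed; MIPE compounds at 11-point (from 0.78 nM) and NPC at 8-point (from 0.59 nM) final concentrations. Viability by CellTiter-Glo luminescence after 48 hours.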
In general terms: In qHTS, concentration-response curves come from the screen itself.

Experiment [3] is described as follows: qHTS of pediatric cancer cell lines to identify multiple opportunities for drug repurposing: Primary screen for NB-EBc1 cells (AID 1347095). The essentials:
as §1

Experiment [4] is described as follows: qHTS of pediatric cancer cell lines to identify multiple opportunities for drug repurposing: Primary screen for U-2 OS cells (AID 1347096). Also: nearly all actives have a fitted effect of over 50% in size. The essentials:
(§2)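 Cells (500-1,000/well) in growth media were settled 5 h at 37 degrees C, then given compounds for 48 h. Viability was read as CellTiter-Glo luminescence. Primary runs used MIPE at 11 points (0.78 nM-46 µM) and NPC at 8 points (0.59 nM-46 µM); follow-ups used 11 points.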

The nature of experiment [5]: qHTS of pediatric cancer cell lines to identify multiple opportunities for drug repurposing: Primary screen for SK-N-SH cells (AID 1347098).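 Also: DMSO served as neutral control and bortezomib at 2.3 µM as positive control; nearly all actives have a fitted effect of over 65% in size.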 The essentials:
(§3)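 Cells (500-1,000/well) rested 5 h, then received compounds for 48 h; metabolically active cells were measured by CellTiter-Glo luminescence. Final concentrations spanned up to 46 µM (MIPE, 11-point) or 0.59 nM-46 µM (NPC, 8-point) in primary screens, 11-point in follow-ups.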

Experiment [6] is described as follows: qHTS of pediatric cancer cell lines to identify multiple opportunities for drug repurposing: Primary screen for NB1643 cells (AID 1347099). Also: nearly all actives have a fitted effect of over 50% in size. The essentials:
as §1

Experiment [7] is described as follows: qHTS of pediatric cancer cell lines to identify multiple opportunities for drug repurposing: Primary screen for LAN-5 cells (AID 1347100). The essentials:
as §2

Experiment [8] in a line: qHTS of pediatric cancer cell lines to identify multiple opportunities for drug repurposing: Primary screen for BT-12 cells (AID 1347101). Also: nearly all actives have a fitted effect of over 25% in size. The essentials: as §3
Experiment [9] is described as follows: qHTS of pediatric cancer cell lines to identify multiple opportunities for drug repurposing: Primary screen for Rh18 cells (AID 1347102). Also: nearly all actives have a fitted effect of over 65% in size. The essentials:
as §2

The nature of experiment [10]: qHTS of pediatric cancer cell lines to identify multiple opportunities for drug repurposing: Primary screen for Saos-2 cells (AID 1347097). Also: nearly all actives have a fitted effect of over 40% in size. The essentials: as §1

Molecules are shown by their SMILES. Results filed as inconclusive are left out. Calls of active or inactive are those of the source. Calls follow the shape of the dose curve; as a rule, active = well fitted curve in the direction sought with a large enough effect; inconclusive = small, poorly fitted or top-dose-only effect, or another doubt; inactive = no such curve, though single readings can be large; an effect the other way counts as inactive or inconclusive.

As for `COC(=O)CCCCC(CCSS/C(CCO)=C(\C)N(C=O)Cc1cnc(C)nc1N)SC(C)=O` (configuration not stated), the Potency entry in experiment [1], in [2], in [3], in experiment [4], in experiment [5] and in experiment [6] was “inactive” throughout. Also, the Potency entry in experiment [7], in experiment [8] and in experiment [9] was “inactive” each time.
On to `CCN(CC)CC(=O)Nc1c(C)cccc1C(=O)OC`, for which the Potency result in experiment [1], in experiment [2], in [3], in experiment [4], in experiment [5] and in [6] was “inactive” in each case. Further, the Potency result in experiment [7], in experiment [8] and in [9] was “inactive” throughout.
Consider `NC(=O)NC1N=C([O][Al])NC1=O` (configuration not stated), for which the Potency result in experiment [1], in [2], in experiment [3], in experiment [4], in experiment [5] and in experiment [6] was “inactive” in each case. For the same molecule, the Potency result in [7], in experiment [8] and in experiment [9] was “inactive” each time.
In the case of `CCCCOCCOC(=O)c1cccnc1`, the Potency result in experiment [1], in [2], in experiment [3], in experiment [4], in experiment [10] and in experiment [5] was “inactive” each time. Also, the Potency entry in [7] and in [9] was “inactive” in each case.
In the case of `C/C(=C(/OCCOc1ccc(Cl)cc1)c1ccc(Cl)cc1Cl)n1ccnc1`, the Potency in experiment [1] was 21.1 µM (active). Besides, the Potency entry in experiment [2], in experiment [3], in [4], in [10], in experiment [7] and in experiment [9] was “inactive” throughout.
`OCCc1ccccc1`: the Potency entry in [1], in [2], in experiment [3], in experiment [4], in experiment [10] and in experiment [6] was “inactive” in each case. Besides, the Potency entry in experiment [7], in experiment [8] and in experiment [9] was “inactive” in each case.
Regarding `CCCOc1ccc2c(c1)CC[C@@H]1[C@@H]2CC[C@]2(C)C(OC)CC[C@@H]12` (some centres not stated), the Potency result in experiment [1], in experiment [2], in [3], in experiment [4], in experiment [5] and in experiment [6] was “inactive” throughout. Also, the Potency result in experiment [7] and in experiment [8] was “inactive” throughout.
With `CC(C)OP(=O)(CP(=O)(OC(C)C)OC(C)C)OC(C)C`, the Potency result in [1], in experiment [2], in [3], in [4], in experiment [5] and in experiment [6] was “inactive” each time. Moreover, the Potency result in experiment [7], in experiment [8] and in experiment [9] was “inactive” throughout.
As to `CCCCC(=O)OCC(=O)[C@H]1[C@H](C)C[C@H]2[C@@H]3C[C@H](F)C4=CC(=O)C=C[C@]4(C)[C@@]3(F)[C@@H](O)C[C@@]21C`, the Potency entry in [1], in experiment [2], in [3], in experiment [4], in experiment [5] and in [6] was “inactive” throughout. Moreover, the Potency entry in experiment [7] and in experiment [8] was “inactive” in each case.
Regarding `CCOC(=O)CN1CCCC1=O`, the Potency entry in experiment [1], in experiment [2], in experiment [3], in experiment [4], in experiment [5] and in experiment [6] was “inactive” throughout. For the same molecule, the Potency entry in experiment [7], in experiment [8] and in experiment [9] was “inactive” each time.
As for `CCN(CC)CC(=O)OCC(=O)[C@@]1(O)CC[C@H]2[C@@H]3CCC4=CC(=O)CC[C@]4(C)[C@H]3[C@@H](O)C[C@@]21C`, the Potency result in experiment [1], in experiment [2], in [3], in [4], in [5] and in experiment [6] was “inactive” in each case. Also, the Potency result in experiment [7] and in experiment [8] was “inactive” in each case.
For `CC(=O)OCC(=O)[C@@]1(O)CCC2C3CCC4=CC(=O)CC[C@]4(C)C3[C@@H](O)C[C@@]21C` (some centres not stated), the Potency result in [1], in experiment [2], in experiment [3], in experiment [4], in [5] and in experiment [6] was “inactive” in each case. The Potency entry in experiment [7], in [8] and in [9] was “inactive” in each case.
Turning to `C[C@@H]1CCC[C@H](C)N1CCCC(O)(c1ccccc1)c1ccccn1` (some centres not stated), the Potency result in [1], in experiment [2], in experiment [3], in experiment [4], in experiment [5] and in experiment [6] was “inactive” each time. For the same molecule, the Potency result in [7], in experiment [8] and in experiment [9] was “inactive” throughout.
On to `CC(=O)N(c1onc(C)c1C)S(=O)(=O)c1ccc(N)cc1`, for which the Potency result in experiment [1], in [2], in experiment [3], in experiment [4], in experiment [5] and in experiment [6] was “inactive” throughout. For the same molecule, the Potency result in [7] and in [8] was “inactive” throughout.
For the molecule `O=C(O)CCCC[C@@H]1SC[C@@H]2NC(=O)N[C@@H]21`, the Potency result in experiment [1], in experiment [2], in [3], in experiment [4], in [5] and in [6] was “inactive” each time. Further, the Potency result in experiment [7], in experiment [8] and in experiment [9] was “inactive” throughout.
On to `Cc1[nH]cnc1-c1ccc(Cl)cc1`, for which the Potency entry in [1], in experiment [2], in [3], in experiment [4], in experiment [10] and in experiment [6] was “inactive” each time. Moreover, the Potency entry in experiment [7], in [8] and in experiment [9] was “inactive” throughout.
For `CNC(=O)c1c(I)c(NC(C)=O)c(I)c(C(=O)O)c1I`, the Potency entry in experiment [1], in [2], in experiment [3], in [4], in [5] and in experiment [6] was “inactive” in each case. Besides, the Potency entry in experiment [7], in [8] and in experiment [9] was “inactive” each time.
Regarding `CO[C@@H]1[C@@H](O[C@@H]2O[C@H](C)[C@@H](O[C@H]3C[C@@](C)(O)[C@@H](O)[C@H](C)O3)[C@H](N(C)C)[C@H]2O)[C@@H](CC=O)C[C@@H](C)[C@@H](O[C@@H]2CC[C@H](N(C)C)[C@@H](C)O2)/C=C/C=C/C[C@@H](C)OC(=O)C[C@H]1OC(C)=O`, the Potency entry in [1], in [2], in experiment [3], in experiment [4], in [10] and in experiment [6] was “inactive” throughout. Moreover, the Potency result in experiment [7] and in experiment [9] was “inactive” throughout.
For `CC(C)(C)c1cc(C=O)cc(C(C)(C)C)c1O`, the Potency entry in experiment [1], in [2], in experiment [3], in experiment [4], in experiment [5] and in experiment [6] was “inactive” throughout. Also, the Potency result in experiment [7], in [8] and in experiment [9] was “inactive” each time.
For the molecule `CN1C(=O)c2ccccc2C1=O`, the Potency result in experiment [1], in experiment [2], in experiment [3], in experiment [4], in experiment [10] and in [5] was “inactive” throughout. Also, the Potency result in experiment [7] and in experiment [9] was “inactive” throughout.
Take `Cc1ccc2ccc(Cl)cc2n1`: the Potency entry in experiment [1], in experiment [2], in experiment [3], in [4], in experiment [5] and in experiment [6] was “inactive” throughout. Also, the Potency result in experiment [7], in [8] and in [9] was “inactive” in each case.
For the molecule `CC(=O)N(CC(=O)N(C)C)c1ccccc1`, the Potency result in experiment [1], in experiment [2], in experiment [3], in experiment [4], in experiment [5] and in experiment [6] was “inactive” in each case. Further, the Potency result in experiment [7], in [8] and in experiment [9] was “inactive” in each case.
Take `CCN(CC)C(=O)C1CN2CCc3cc(OC)c(OC)cc3C2CC1OC(C)=O` (configuration not stated): the Potency result in [1], in experiment [2], in experiment [3], in [4], in experiment [5] and in experiment [6] was “inactive” throughout. For the same molecule, the Potency entry in experiment [7], in experiment [8] and in experiment [9] was “inactive” each time.
For `N#CC1(c2ccc(F)cc2)CCC(=O)CC1`, the Potency entry in experiment [1], in experiment [2], in experiment [3], in experiment [4], in experiment [10] and in experiment [5] was “inactive” in each case. The Potency entry in [7], in experiment [8] and in [9] was “inactive” in each case.
